The structures appear in SMILES notation. Results filed as inconclusive are left out. Activity calls are given as the source filed them. Rule for the calls: active = hit-call score of the fitted dose curve at least 0.9, where 1 is the maximum; inconclusive = response in the unintended direction; inactive = score below 0.9.

In PubChem BioAssay (EPA / NIEHS) one finds outcome and AC50 data, which are given here for 10 compounds.

Chain of human Retinoid X Receptor beta (RXRb), RXRB (gene 6257) (P28702 whole entry, looked up, the tested form may be a part): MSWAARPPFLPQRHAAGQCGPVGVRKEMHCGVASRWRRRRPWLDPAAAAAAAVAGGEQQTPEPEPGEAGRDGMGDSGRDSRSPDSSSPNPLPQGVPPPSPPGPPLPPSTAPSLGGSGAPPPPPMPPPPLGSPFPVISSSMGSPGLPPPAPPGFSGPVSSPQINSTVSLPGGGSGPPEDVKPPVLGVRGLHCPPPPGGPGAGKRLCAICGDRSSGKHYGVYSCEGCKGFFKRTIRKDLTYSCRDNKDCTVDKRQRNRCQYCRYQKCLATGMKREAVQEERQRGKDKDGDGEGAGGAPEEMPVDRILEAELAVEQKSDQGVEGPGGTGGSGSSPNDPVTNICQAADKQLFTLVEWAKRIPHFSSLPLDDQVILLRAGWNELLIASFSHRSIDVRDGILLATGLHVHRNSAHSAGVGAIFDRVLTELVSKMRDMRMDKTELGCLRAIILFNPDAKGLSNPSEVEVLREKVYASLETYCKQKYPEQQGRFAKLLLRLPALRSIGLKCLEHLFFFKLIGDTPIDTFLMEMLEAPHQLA

This experiment addresses human Retinoid X Receptor beta (RXRb), RXRB (gene 6257) (UniProt P28702). The experiment can be described thus: ATG_RXRb_TRANS: Attagene TRANS-FACTORIAL HepG2 Assay for human Retinoid X Receptor beta (RXRb) (AID 2283013). The procedure, abridged: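 Transfect HepG2 with GAL4-UAS multi-reporter constructs (chimeric NR-Gal4, TRANS format); dose compound 24 h; isolate RNA, RT-PCR, FAM primer extension, HpaI digest; quantify by capillary electrophoresis; positive direction vs DMSO.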
Consider `CC/C=C\CCOC(=O)CCCCC`, for which the compound was classed as inactive.

Consider `O=C(c1ccccc1)C1CCC1`, for which the compound was called inactive.

`O=S(=O)(O)CC(O)CCl` (stereo not given): the compound was called inactive.

Regarding `COc1cc(NC(=O)CC(C)=O)c(OC)cc1Cl`, the compound was classed as inactive.

Take `COCCCOCCCOC`: the compound was called inactive.

In the case of `O=C1C(N(CO)C(=O)NCO)N(CO)C(=O)N1CO` (stereo not given), the outcome was inactive.

Usually AC50 stands for the midpoint of the concentration-response curve, whichever way the signal moves. `Cc1c(C)c([N+](=O)[O-])c(C(C)(C)C)c([N+](=O)[O-])c1C`: the concentration at half-maximal activity (AC50) is 1700 nM (active).

For `COC(=O)c1ccccc1OC`, the compound was called inactive.

Regarding `O=C1Nc2ccccc2C1(c1ccc(O)cc1)c1ccc(O)cc1`, the outcome was inactive.

On to `CCOC(=O)c1ccc(N(C)C)cc1`, for which the outcome was inactive.
